Laboratory results taken from PubChem BioAssay AID1159580 (chemical genetic matrix, 2015).
Where “and” joins values, the source holds several entries; their conditions need not be identical. Identical values can stand only once. About 2,000 (36%) of roughly 5,500 compounds were called active. About 18% were inconclusive and are not listed. Cut-off read from the data, not from the text of the source: active = normalized growth mostly below about 0.91 (no sharp cut-off); inconclusive = no clear call, values can overlap the other calls; inactive = mostly above about 0.92. The list shows a part of the results.

Assay: chemical genetic growth profiling, strain panel (AID 1159580);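 note: tested at 20 µM; growth read once vehicle control cultures reached saturation at 30 °C; 1 = growth at the plate median or of vehicle wells; lower values mean less growth of the strain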
Conditions: S. cerevisiae deletion strains, growth OD

Measured: normalized growth

C#CCCCCCCCCCCCC(O)CC(O)COC(C)=O (stereo unspecified)
active: locus YAL021C, strain ccr4, hits give low values 0.766 | locus YAL026C, strain drs2, hits give low values 0.906 | locus YAL030W, strain snc1, hits give low values 0.526 | locus YBL061C, strain skt5, hits give low values 0.841 | locus YBR009C, strain hhf1, hits give low values 0.263 | locus YBR023C, strain chs3, hits give low values 0.756 | locus YBR279W, strain paf1, hits give low values 0.87 | locus YCL011C, strain gbp2, hits give low values 0.32 | locus YCL016C, strain dcc1, hits give low values 0.805 | locus YCL069W, strain vba3, hits give low values 0.852 | locus YDL005C, strain med2, hits give low values 0.103 | locus YDR101C, strain arx1, hits give low values 0.916 | locus YDR137W, strain rgp1, hits give low values 0.63 | locus YDR159W, strain sac3, hits give low values 0.289 | locus YDR195W, strain ref2 0.482 | locus YDR297W, strain sur2, hits give low values 0.571 | locus YDR318W, strain mcm21, hits give low values 0.889 | locus YDR335W, strain msn5, hits give low values 0.913 | locus YDR392W, strain spt3, hits give low values 0.21 | locus YEL003W, strain gim4, hits give low values 0.376 | locus YEL061C, strain CIN8 (second series), hits give low values 0.872 | locus YER015W, strain faa2, hits give low values 0.714 | locus YER016W, strain bim1, hits give low values 0.861 | locus YER155C, strain BEM2 (second series), hits give low values 0.461 | locus YGL078C, strain dbp3, hits give low values 0.881 | locus YGL086W, strain mad1, hits give low values 0.91 | locus YGL173C, strain kem1, hits give low values 0.539 | locus YGL227W, strain vid30, hits give low values 0.72 | locus YGL240W, strain doc1, hits give low values 0.727 | locus YGL253W, strain hxk2, hits give low values 0.788 | locus YHR027C, strain rpn1, hits give low values 0.82 | locus YHR142W, strain chs7, hits give low values 0.624 | locus YJL095W, strain BCK1 (second series), hits give low values 0.216 | locus YJL129C, strain trk1, hits give low values 0.213 | locus YJL164C, strain tpk1, hits give low values 0.258 | locus YJL166W, strain qcr8, hits give low values 0.283
inactive: locus YAL013W, strain DEP1, hits give low values 0.98 | locus YBR021W, strain FUR4, hits give low values 0.925 | locus YBR171W, strain sec66, hits give low values 0.962 | locus YBR229C, strain ROT2, hits give low values 0.982 | locus YBR231C, strain swc5, hits give low values 0.962 | locus YCL029C, strain bik1, hits give low values 0.954 | locus YCR088W, strain abp1, hits give low values 0.947 | locus YDL035C, strain GPR1, hits give low values 0.908 | locus YDL040C, strain nat1, hits give low values 0.973 | locus YDL074C, strain BRE1, hits give low values 0.857 | locus YDL101C, strain DUN1, hits give low values 0.975 | locus YDL134C, strain PPH21, hits give low values 0.972 | locus YDL185W, strain tfp1, hits give low values 0.963 | locus YDL192W, strain arf1, hits give low values 0.928 | locus YDR001C, strain nth1, hits give low values 0.999 | locus YDR069C, strain doa4, hits give low values 1.02 | locus YDR150W, strain NUM1, hits give low values 0.992 | locus YDR162C, strain NBP2, hits give low values 0.945 | locus YDR334W, strain swr1, hits give low values 1.04 | locus YDR388W, hits give low values 0.967 | locus YDR502C, strain sam2, hits give low values 0.923 | locus YEL037C, strain rad23, hits give low values 0.997 | locus YEL061C, strain CIN8, hits give low values 0.989 | locus YER110C, hits give low values 0.965 | locus YER111C, strain swi4, hits give low values 0.927 | locus YER155C, strain BEM2, hits give low values 0.988 | locus YER167W, strain BCK2, hits give low values 0.953 | locus YFR010W, strain ubp6, hits give low values 1.03 | locus YGL167C, strain pmr1, hits give low values 0.939 | locus YGL248W, strain PDE1, hits give low values 0.976 | locus YGR078C, strain PAC10, hits give low values 0.905 | locus YGR135W, strain pre9, hits give low values 0.918 | locus YGR229C, strain SMI1, hits give low values 0.954 | locus YGR252W, strain gcn5, hits give low values 0.831 | locus YHR013C, strain ard1, hits give low values 1.13 | locus YHR030C, strain SLT2, hits give low values 0.98 and 0.998 | locus YHR079C, strain IRE1 (second series), hits give low values 0.942 | locus YHR079C, strain IRE1, hits give low values 0.969 | locus YHR094C, strain hxt1, hits give low values 0.97 | locus YHR129C, strain ARP1, hits give low values 0.978 | locus YHR200W, strain rpn10, hits give low values 0.945 | locus YIL066C, strain RNR3, hits give low values 0.885 | locus YIL073C, strain SPO22, hits give low values 0.917 | locus YIL125W, strain kgd1, hits give low values 0.965 | locus YIR030C, strain dcg1, hits give low values 0.962 | locus YJL092W, strain hpr5, hits give low values 0.963 | locus YJL095W, strain BCK1, hits give low values 0.935 and 1 | locus YJL115W, strain asf1, hits give low values 0.975 | locus YJL134W, strain LCB3, hits give low values 0.997 | locus YJL154C, strain vps35, hits give low values 1.01 | locus YJL168C, strain set2, hits give low values 0.966 | locus YJL187C, strain SWE1 (second series), hits give low values 0.954 | locus YJR043C, strain POL32, hits give low values 0.897 | locus YJR066W, strain TOR1, hits give low values 0.957 | locus YJR075W, strain HOC1, hits give low values 0.947
